High-throughput results from PubChem.
Most compounds without a hit are left out; they make up all but 18% or so of the library.
IL-1B inflam inh – blocks inflammasome-driven IL-1 beta release; activity change, % at 57.5 µM; actives 4.7% (n = 360,000); THP-1 LPS/ATP IL-1B secretion, AlphaLISA, 16 h; hits give low values; in the data active means activity change below about -50%; inconclusive means mostly about -30% to -49%
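Secreted IL-1B measured by AlphaLISA bead assay after 16 h compound exposure of THP-1 cells; compounds (final up to 57.5 uM) added 1 h before LPS (250 ng/mL) and ATP (1.25 mM) stimulation; lower signal means less secretion.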
TGFb inhibitor – TGF-b pathway inhibition. HepG2 CAGA-GFP TGF-b/SMAD3 reporter, GFP fluorescence, 18 h; TGF-beta stimulated, 500 pg/mL final. Potency, µM (top dose mostly 46.1 µM), actives largely listed as inhibitors. actives 1.2% (n = 410,000); further: nearly all actives have a fitted effect of over 65% in size
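First, reporter cells (HEPG2 CAGA-GFP) rested 2 h at 37 degrees C. Next, compounds were pinned in and TGF-beta added to 500 pg/mL final. After 18 h, GFP was imaged per cell and summed per well.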
HepG2 viability – kills HepG2 cells in TGF-b inhibitor counter-screen; Potency, µM (top dose mostly 46.1 µM), hits mostly cytotoxic; HepG2 CAGA-GFP viability, ATP luminescence, 18 h; actives 0.76% (n = 410,000)
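CellTiter-Glo luminescence gave cytotoxicity after 18 hours at 37 degrees C. The cells were HepG2 CAGA-GFP in 1% FBS DMEM, stimulated with 500 pg/mL TGF-beta after compound addition. %Activity was normalised to no-cell wells (complete cell-killing) and DMSO (no toxicity), and curves were fitted and classified.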
TDP1 cell CPT – DT40-hTDP1 cell growth loss with CPT | chicken DT40 Tdp1-/-;hTDP1 cells + 20 nM CPT, ATP luminescence, 48 h | actives 12% (n = 420,000) | Potency, µM (top dose mostly 46.2 µM), hits mostly inhibitors; further: nearly all actives have a fitted effect of over 55% in size
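Cell growth measured by CellTiter-Glo luminescence after a minimum 48 h, 37 C compound exposure with 20 nM CPT in Tdp1-knockout DT40 cells stably expressing hTDP1, seeded 400/well; qHTS titration format.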
TDP1 cell noCPT – qHTS for Inhibitors of human tyrosyl-DNA phosphodiesterase 1 (TDP1): qHTS in cells in absence of CPT; DT40 Tdp1-/- hTDP1 cells, no CPT, ATP luminescence, 48 h; AID 686978, 2013; Potency, µM (series often up to 46.2 µM), actives largely listed as inhibitors; actives 15% (n = 420,000); further: nearly all actives have a fitted effect of over 55% in size
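DT40 Tdp1-/-;hTDP1 cells, no CPT (DMSO vehicle only), 400 cells/well; compounds pin-transferred; ≥48 hr, 37 °C; CellTiter-Glo 30 min RT dark, luminescence read.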
TDP1 block – inhibitors of human tyrosyl-DNA phosphodiesterase TDP1; Q9NUW8; recombinant TDP1, AlphaScreen DNA substrate cleavage; Potency, µM (series often up to 130 µM), most hits filed as inhibitors; actives 0.28% (n = 350,000); further: nearly all actives have a fitted effect of over 40% in size
Target sequence (Q9NUW8 whole entry, looked up): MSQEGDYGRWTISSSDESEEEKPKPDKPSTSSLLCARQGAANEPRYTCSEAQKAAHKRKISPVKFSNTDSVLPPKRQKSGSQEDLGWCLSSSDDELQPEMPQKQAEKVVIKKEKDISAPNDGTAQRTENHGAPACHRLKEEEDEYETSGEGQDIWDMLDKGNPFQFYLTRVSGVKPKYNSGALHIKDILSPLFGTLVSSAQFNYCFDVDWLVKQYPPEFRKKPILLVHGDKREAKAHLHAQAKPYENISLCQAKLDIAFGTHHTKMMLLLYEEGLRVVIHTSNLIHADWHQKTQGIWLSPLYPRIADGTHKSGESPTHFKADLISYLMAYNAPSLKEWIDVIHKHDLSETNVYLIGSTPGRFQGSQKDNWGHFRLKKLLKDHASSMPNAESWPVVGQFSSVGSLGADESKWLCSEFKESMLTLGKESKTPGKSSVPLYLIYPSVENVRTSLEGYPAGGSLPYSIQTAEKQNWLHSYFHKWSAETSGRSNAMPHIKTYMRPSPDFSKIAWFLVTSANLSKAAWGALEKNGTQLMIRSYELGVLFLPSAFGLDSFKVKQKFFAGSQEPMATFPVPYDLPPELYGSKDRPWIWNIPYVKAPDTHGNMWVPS
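E. coli-derived human Tdp1, 1 nM final. Cpd preinc 15 min RT; substrate 15 nM final, 5 min RT; AS bead mix 10 ug/ml final, 10 min RT. Signal loss = tyrosine-FITC cleavage. No-enzyme wells = max signal.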
Hits are given with their value; - = inactive; ? = inconclusive; . = no result shown; [ ] = dose if it differs, or a comment. Unless noted, the call rests on the fitted dose curve; in most records, active means well fitted curve in the direction sought with a large enough effect; inconclusive means small, poorly fitted or top-dose-only effect, or another doubt; inactive means no such curve, though single readings can be large; an effect the other way counts as inactive or inconclusive.

SMILES	IL-1B inflam inh	TGFb inhibitor	HepG2 viability	TDP1 cell CPT	TDP1 cell noCPT	TDP1 block
Cc1nc(N2CCCC2)c2c(C(=O)Nc3ccc(Br)cc3F)c(C)oc2n1	.	-	-	?	?	-
C/C(=N\NC(=O)c1ccc(CN(C)S(=O)(=O)c2ccc(C)cc2)cc1)c1ccc(OC(F)F)cc1	-	?	-	?	1.5µM	-
CC[C@@]1(c2cccc(C)c2)C(=O)N(C(=O)OC)N1C(=O)OC	-88.3	-	-	18.4µM	18.4µM	.
O=C1NC(=S)S/C1=C\c1ccc2ccccc2c1	-	-	-	?	20.6µM	.
O=C(CCCOc1ccccc1)N1CCCCC1	-	-	-	-	-	-
C=CC1(C)CN(Cc2ccco2)S(=O)(=O)c2c(F)cccc2O1 (stereo not given)	-	-	-	18µM	?	.
Cc1ccccc1OCCC(=O)Nc1ccccc1C(=O)NC1CC1	-	-	-	-	-	-
Cc1cccc(/C(N)=N/OC(=O)c2ccco2)c1	-	-	-	-	-	-
Oc1cc(Nc2ccccc2)cc2cccnc12	.	32µM	11µM	.	.	-
CC(=O)c1cccc(S(=O)(=O)NCC(c2ccco2)N2CCCCC2)c1 (stereo not given)	-	-	-	?	16µM	-
COc1ccc(OCC(=O)Sc2ccc(C)cc2)cc1	-	-	-	?	23µM	-
O=C(Nc1ccc2nc(SCC(=O)N3CCc4ccccc43)sc2c1)c1ccc(F)cc1	.	-	-	10µM	8.2µM	-
Cc1cc2ncn(/N=C/c3cc(Br)ccc3O)c2cc1C	.	.	.	.	.	-
COc1ccccc1CCNC(=O)CCSc1nc(-c2ccco2)cc(C(F)(F)F)n1	-	?	-	23.1µM	?	-
O=S(=O)(Cc1cc(Cl)nc(-c2ccccc2)n1)c1ccccc1	-70	?	-	-	?	-
COc1cc(Cl)c(NC(=O)CCS(=O)(=O)c2cc3c(cc2Cl)NC(=O)CO3)c(OC)c1	.	-	-	-	-	-
COCCNC(=O)CCn1c(=O)[nH]c2cc(OC)c(OC)cc2c1=O	.	-	-	-	-	-
C#CCCCO/N=C1/C[C@@H](O)[C@@H](O)[C@@H]2[C@@H]3C(=O)N(C[C@@H]4CCCO4)C(=O)[C@H]3CC[C@H]12	.	.	.	.	.	-[21 µM]
CC(=O)N1c2ccc(S(=O)(=O)NCCC(=O)Nc3ccc(Cl)cc3)cc2CC1C (stereo not given)	-	-	-	18µM	?	.
O=C(CC1(O)C(=O)N(CCc2ccccc2)c2ccccc21)c1ccco1 (stereo not given)	-	-	-	5.8µM	2.91µM	-
OC(c1ccc(F)c(F)c1)c1nc(-c2ccc3c(c2)OCO3)cs1 (stereo not given)	-	-	-	20.6µM	?	.
COc1ccc(-c2cnc3n2CCCCC3)cc1	-	?	-	?	23.1µM	.
C=CCc1ccccc1OCCn1nnc2ccccc21	-	-	-	?	23µM	.
CC(=O)Nc1ccccc1C(=O)C(=O)Nc1cccc(Br)c1	-	-	-	-	18µM	-
O=c1nc(-c2ccccc2Cl)c2cc(F)ccc2[nH]1	-	-	-	-	?	.
SMILES	IL-1B inflam inh	TGFb inhibitor	HepG2 viability	TDP1 cell CPT	TDP1 cell noCPT	TDP1 block
NC(=O)CC(NC(=O)c1ccccc1)c1ccc(N2CCC(Br)CC2)c([N+](=O)[O-])c1 (stereo not given)	-	-	-	18µM	10µM	-
Cc1cc(C(=O)COc2ccccc2C#N)c(C)n1C1CC1	-	-	-	?	?	-
CCOC(=O)C1=C(C)NC2=C(C(=O)c3ccccc32)C1c1ccc([N+](=O)[O-])o1 (stereo not given)	-65.9	?	-	23.1µM	16.4µM	-
CCCCn1c(SCc2cccc([N+](=O)[O-])c2)nc2ccsc2c1=O	-	-	-	?	23µM	-
CCCCOc1ccc(-c2nnn(CC(=O)NCc3ccco3)n2)cc1	-	-	-	4.6µM	4.6µM	-
Cc1ccc(NC(=O)N2C3CCCC2CC(NC(=O)C(C)(C)C)C3)cc1 (stereo not given)	-	-	-	-	-	.
Cc1ccc(S(=O)(=O)N2C3CCCCC3O[C@H]2CC(=O)c2ccccc2)cc1 (stereo not given in full)	-	.	.	-	?	.
COc1ccc(C2(C(=O)c3ccccc3)C(=O)c3ccccc3C2=O)cc1	-	-	-	?	-	.
COc1cc(NC(=O)Cn2c(=O)n(C(C)C)c(=O)c3oc4ccccc4c32)cc(OC)c1	.	-	-	?	?	-
COc1ccc2c(c1)CCc1cn[nH]c1-2	-	-	-	?	23µM	.
COc1ccc(-c2cc(C(=O)N/N=C/c3cccnc3)c3ccccc3n2)cc1	-	-	-	9.2µM	?	-
CC(=O)NS(=O)(=O)c1ccc(NC(=O)c2oc3c(Cl)cccc3c2C)cc1	-	-	-	-	-	-
Cc1ccc(N(C(=O)Cn2nnc(-c3ccc(C)o3)n2)C(C(=O)NC2CCCC2)c2ccco2)cc1 (stereo not given)	-	-	-	?	13µM	-
Cc1cc(/C=C2\SC(=S)N(C)C2=O)c(C)n1-c1cccc(O)c1	-	-	-	23µM	?	.
O=C(NCC1CCCO1)c1ccc(Br)c(S(=O)(=O)N2CCOCC2)c1 (stereo not given)	-	-	-	-	-	-
COC(=O)[C@H](Cc1ccccc1)N(C)S(=O)(=O)c1cccc(S(=O)(=O)N(C)[C@@H](Cc2ccccc2)C(=O)OC)c1	-	-	-	15µM	?	.
COc1ccc(NC(=O)c2c(-c3ccccc3)c(-c3ccccc3)nn(C)c2=O)cc1OC	.	-	-	?	?	-
O=C(c1ccc(S(=O)(=O)NCc2ccco2)cc1)N1CCCC1	-	-	-	-	-	-
COCCCNC(=O)c1ccc2c(c1)N(Cc1ccccc1)C(=O)c1ccccc1S2	.	-	-	-	-	-
